Reference: PubChem BioAssay (NCATS)
Inconclusive results are not listed. Entries that show only a call come without a potency. The source made the active and inactive calls. Unless noted, calls follow the shape of the dose curve; as a rule, active = well fitted curve in the direction sought with a large enough effect; inconclusive = small, poorly fitted or top-dose-only effect, or another doubt; inactive = no such curve, though single readings can be large; an effect the other way counts as inactive or inconclusive.

Columns and labels:
[1] = qHTS to identify inhibitors of the type 1 interferon - major histocompatibility complex class I in skeletal muscle: primary screen against the NCATS Mechanism Interrogation Plate v5.0 (MIPE) Libary (AID 1347411); also: nearly all actives have a fitted effect of over 65% in size; also: potency is read from the fitted curve at half-maximal effect
How it was run: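 HLA-B HiBit myoblasts, dexamethasone-free medium + 4 ng/ml IFN-b, 24 h compound, 11-pt 1:3 from 46 uM final. Readout: Nano-Glo HiBiT lytic luminescence after 10 min lysis, RT.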

[2] = Cytotoxicity counterscreen for inhibitors of SARS-CoV-2 cell entry (AID 1645845; calls by dose curve; also: nearly all actives have a fitted effect of over 50% in size; also: potency is read from the fitted curve at half-maximal effect); details: outcome: dose series up to 57.1 µM unless noted
How it was run: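 After a 15 min room-temperature ATPLite 1step step, luminescence reflected ATP remaining in HEK293-ACE2 cells exposed to compound for 1 h plus 48 h at 37 C, with percent activity set by cell and no-cell controls.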

[3] = target: Endonuclease 4 (Escherichia coli (strain K12)) (UniProt P0A6C1); assay: Counterscreen for APE1 Inhibitors: qHTS Validation Assay for Inhibitors of Endonuclease IV (AID 1708)
How it was run: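 Measured as reaction progress, the fluorescence gain between first and third kinetic reads after adding 50 nM TAMRA/BHQ-2 THF duplex to 2 nM enzyme preincubated 15 min with compound; 2 mM MgCl2, pH 7.5.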

[4] = qHTS for differential inhibitors of proliferation of Plasmodium falciparum line 3D7 (AID 1876); also: potency is read from the fitted curve at half-maximal effect
[5] = qHTS for differential inhibitors of proliferation of Plasmodium falciparum line D10 (AID 1877);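 also: parasites grown with compound for 72 h before DNA staining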; also: potency is read from the fitted curve at half-maximal effect
[6] = target: Ferritin light chain (Equus caballus) (UniProt P02791); assay: qHTS Validation Assay for Identification of Novel General Anesthetics (AID 2323); also: series mostly up to about 77 µM
How it was run: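 Apoferritin from horse spleen (10 uM) was mixed with 1-aminoanthracene at 50% saturation in PBS, then compounds were added. After 10 min at room temperature, fluorescence was read (ex 380 nm, em 535 nm) and normalized to free-probe and complex controls.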

[7] = Quantitative high throughput screen for delayed death inhibitors of the malarial parasite plastid, 96 hour incubation (AID 488745); also: nearly all actives have a fitted effect of over 70% in size; also: potency is read from the fitted curve at half-maximal effect
How it was run: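 Luciferase-expressing P. falciparum, infected RBCs 2% Hct/0.1% parasitemia (final); 96 h cpd exposure, 37 C, 5% CO2; RPMI 1640 + 0.5% Albumax, bicarbonate, gentamycin. Readout: luminescence loss = growth inhibition.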

[8] = Quantitative high throughput screen for delayed death inhibitors of the malarial parasite plastid, 48 hour incubation (AID 488752); also: nearly all actives have a fitted effect of over 65% in size; also: potency is read from the fitted curve at half-maximal effect
How it was run: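 Luciferase-expressing P. falciparum in RBCs, 2% Hct, 0.1% parasitemia final; RPMI 1640 + 0.5% Albumax; 48 h, 37 C, 5% CO2; luminescence readout, signal drop = growth inhibition.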

[9] = target: Voltage-gated inwardly rectifying potassium channel KCNH2 (Homo sapiens) (UniProt Q12809); assay: qHTS Assay for Small Molecule Inhibitors of the Human hERG Channel Activity (AID 588834);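 also: U2OS cells transduced with hERG by BacMam; top concentration of the series differs between compounds; lower thallium flux fluorescence means stronger hERG block; nearly all actives have a fitted effect of over 50% in size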
How it was run: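 Cells were infected with hERG-BacMam virus for 4 hrs at room temperature, grown overnight, then seeded at 2000/well. After dye loading and roughly 10 min compound treatment, thallium influx was triggered and fluorescence recorded.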

[10] = qHTS for differential inhibitors of proliferation of Plasmodium falciparum line W2 (AID 1883); details: Potency: Plasmodium falciparum W2 proliferation inhibition;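 also: parasites grown with compound for 72 h before lysis and staining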; also: potency is read from the fitted curve at half-maximal effect
[11] = qHTS for differential inhibitors of proliferation of Plasmodium falciparum line HB3 (AID 1886); details: Potency: Plasmodium falciparum HB3 proliferation inhibition;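 also: parasites grown with compound for 72 h before SYBR Green readout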; also: potency is read from the fitted curve at half-maximal effect

Sequence of Ferritin light chain (Equus caballus) (P02791 2-175 limits assumed): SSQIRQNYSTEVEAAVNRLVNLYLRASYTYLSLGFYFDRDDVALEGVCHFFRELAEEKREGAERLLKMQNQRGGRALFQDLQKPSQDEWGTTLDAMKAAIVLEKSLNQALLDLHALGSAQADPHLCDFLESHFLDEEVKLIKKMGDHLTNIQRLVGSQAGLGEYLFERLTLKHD
Sequence of Voltage-gated inwardly rectifying potassium channel KCNH2 (Homo sapiens) (Q12809 whole entry, looked up): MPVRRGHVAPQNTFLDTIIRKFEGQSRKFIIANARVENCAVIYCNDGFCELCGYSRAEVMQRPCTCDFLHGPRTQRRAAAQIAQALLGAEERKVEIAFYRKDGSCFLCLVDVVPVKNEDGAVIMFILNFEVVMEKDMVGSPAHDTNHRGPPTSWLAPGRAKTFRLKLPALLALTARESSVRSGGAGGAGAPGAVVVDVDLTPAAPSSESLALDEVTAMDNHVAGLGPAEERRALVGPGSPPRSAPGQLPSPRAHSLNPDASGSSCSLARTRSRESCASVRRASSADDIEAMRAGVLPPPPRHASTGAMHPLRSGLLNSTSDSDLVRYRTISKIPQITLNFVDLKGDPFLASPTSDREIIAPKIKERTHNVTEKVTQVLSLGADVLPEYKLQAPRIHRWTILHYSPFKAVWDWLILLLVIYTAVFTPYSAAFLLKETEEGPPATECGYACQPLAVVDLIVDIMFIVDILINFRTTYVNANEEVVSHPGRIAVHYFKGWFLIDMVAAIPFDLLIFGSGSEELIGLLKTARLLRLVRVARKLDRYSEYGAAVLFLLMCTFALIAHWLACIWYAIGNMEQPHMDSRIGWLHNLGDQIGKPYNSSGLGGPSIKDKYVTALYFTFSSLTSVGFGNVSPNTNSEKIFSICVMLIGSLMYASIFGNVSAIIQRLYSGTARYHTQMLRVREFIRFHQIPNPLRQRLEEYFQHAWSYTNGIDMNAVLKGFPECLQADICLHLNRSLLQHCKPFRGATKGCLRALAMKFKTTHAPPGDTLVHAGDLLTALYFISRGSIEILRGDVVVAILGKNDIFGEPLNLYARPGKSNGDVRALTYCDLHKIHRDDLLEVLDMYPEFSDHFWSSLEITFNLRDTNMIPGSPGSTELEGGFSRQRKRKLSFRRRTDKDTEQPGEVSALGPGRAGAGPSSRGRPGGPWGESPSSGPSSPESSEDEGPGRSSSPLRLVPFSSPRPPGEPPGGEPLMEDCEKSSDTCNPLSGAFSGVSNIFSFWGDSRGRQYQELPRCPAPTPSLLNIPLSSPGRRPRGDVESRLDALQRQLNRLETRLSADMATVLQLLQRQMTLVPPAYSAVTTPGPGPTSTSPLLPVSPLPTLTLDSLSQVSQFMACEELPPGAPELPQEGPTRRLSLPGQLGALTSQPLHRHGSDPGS

COc1cc2cc(c1Cl)N(C)C(=O)C[C@H](OC(=O)C(C)C)[C@]1(C)O[C@@H]1[C@H](C)[C@@H]1C[C@@](O)(NC(=O)O1)[C@H](OC)/C=C/C=C(\C)C2
Potency [1]: inactive

CC(N[C@H]1C[C@@H]1c1ccccc1)c1ccc2c(c1)OCCO2 (some centres not stated)
Potency [1]: inactive | Potency [2]: inactive

O=C(CBr)N1CC([N+](=O)[O-])([N+](=O)[O-])C1
Potency [1]: inactive | Potency [2]: inactive

O=C(O)CNC(=O)C1C(=O)N(C2CCCCC2)C(=O)N(C2CCCCC2)C1=O
Potency [1]: inactive | Potency [2]: inactive

CC(C)[C@]12O[C@H]1[C@@H]1O[C@@]13[C@@]1(C)CCC4=C(COC4=O)[C@@H]1C[C@@H]1O[C@@]13C2=O
Potency [1]: 0.131 µM (active) | Potency [2]: inactive

COC(=O)[C@]12CCC(C)(C)C[C@H]1[C@H]1C(=O)C=C3[C@@]4(C)C=C(C#N)C(=O)C(C)(C)[C@@H]4CC[C@@]3(C)[C@]1(C)CC2
Potency [1]: 1.17 µM (active) | Potency [2]: 2.82 µM (active)

C[C@]12COC(=O)C[C@@H]1CC[C@@H]1[C@@H]2CC[C@@]2(C)[C@H]1CC[C@]2(C)O
Potency [1]: inactive | Potency [2]: inactive

COC[C@H]1OC(=O)c2coc3c2[C@@]1(C)C1=C(C3=O)[C@@H]2CC[C@H](O)[C@@]2(C)C[C@H]1OC(C)=O
Potency [1]: inactive | Potency [2]: inactive

CCCCCCC(C)(C)c1cc(O)c2c(c1)OC(C)(C)C1CC=C(CO)C[C@H]21 (some centres not stated)
Potency [1]: 13.1 µM (active) | Potency [2]: inactive

CO[C@H]1CCC(O[C@H]2C[C@H]([C@]3(C)CC[C@]4(C[C@H](O)[C@@H](C)[C@@H]([C@@H](C)/C=C(\C)C(=O)[C@H](C)C[C@H](C)C(=O)O)O4)O3)O[C@]3(O[C@@H]([C@H]4O[C@@](O)(CO)[C@H](C)C[C@@H]4C)C[C@@H]3C)[C@@H]2C)O[C@@H]1C (some centres not stated)
Potency [2]: inactive

Cn1c(COP(=O)(NCCBr)NCCBr)cnc1[N+](=O)[O-]
Potency [1]: inactive | Potency [2]: inactive

N#CC(O[C@@H]1O[C@H](CO[C@@H]2O[C@H](CO)[C@@H](O)[C@H](O)[C@H]2O)[C@@H](O)[C@H](O)[C@H]1O)c1ccccc1 (some centres not stated)
Potency [1]: inactive | Potency [2]: inactive

C[C@@H](C1CC[C@@]2(O)C3=CC(=O)[C@@H]4C[C@@H](O)[C@@H](O)C[C@]4(C)[C@H]3CC[C@]12C)[C@H](O)CCC(C)(C)O (some centres not stated)
Potency [1]: inactive | Potency [2]: inactive

Cc1[nH]ncc1-c1cc2nc([C@@H]3CC4CCN3CC4)[nH]c(=O)c2s1
Potency [1]: 7.39 µM (active)

C=C(C)[C@@H]1CCC(C)=C[C@H]1c1c(O)cc(CCCCC)cc1O
Potency [1]: 33 µM (active) | Potency [2]: inactive

CC12CCC3C(CCC4=C(O)C(=O)CCC43C)C1CCC2=O (configuration not stated)
Potency [3]: inactive | Potency [4]: inactive | Potency [5]: inactive | Potency [6]: inactive | Potency [7]: inactive | Potency [8]: inactive | Potency [9]: inactive

CCCN(CCC)[C@@H]1CCc2c(F)ccc(O)c2C1
Potency [3]: inactive | Potency [4]: 1.58 µM (active) | Potency [5]: 2.24 µM (active) | Potency [10]: 891 nM (active) | Potency [11]: 1.41 µM (active) | Potency [6]: inactive | Potency [7]: 2.62 µM (active) | Potency [8]: 2.62 µM (active) | Potency [9]: inactive

C[N+]1(C)C2CC(OC(=O)C(CO)c3ccccc3)CC1C1OC12 (configuration not stated)
Potency [3]: inactive | Potency [4]: inactive | Potency [5]: inactive | Potency [10]: inactive | Potency [11]: inactive | Potency [6]: inactive | Potency [7]: inactive | Potency [8]: inactive | Potency [9]: inactive
